Test results from PubChem BioAssay (Tox21).
Where “and” joins values, the source holds several entries; their conditions need not be identical. Identical values can stand only once. Results filed as inconclusive are left out. The source holds several records for some structures; these can differ, active in one and inactive in another. Calls of active or inactive are those of the source. Calls follow the shape of the dose curve; as a rule, active = well fitted cell-killing curve with a large enough effect in the repeat runs; inconclusive = weak or mixed curves, or effect the other way; inactive = flat fitted curve, though single readings scatter.

Assay: qHTS RealTime-Glo MT Cell Viability Assay in HEK293 cells - 32 hour (AID 1224868); also: nearly all actives have a fitted effect of over 50% in size; as to activity change, negative = cytotoxic: top concentration of the series differs between compounds
Conditions: RealTime-Glo luminescence; series mostly up to 76.8 µM; activity change, negative = cytotoxic: at the top concentration
Excerpt: National Center for Advancing Translational Sciences [NCATS]
NIH Chemical Genomics Center [NCGC]
U.S. Environmental Protection Agency [EPA]
National Institutes of Environmental Health Sciences [NIEHS]
National Toxicology Program [NTP]
U.S. Food and Drug Administration [FDA]
Measure of cell viability is critical in the cell-base assay. Analysis of cell viability is necessary for the characterization of cell responses to cytotoxic drugs and environmental stress. A RealTime-Glo MT Cell Viability Assay to monitor cell viability in real time of continues cell culture during 40 hours of compound treatment was used to screen Tox21 10K library compounds in Hek293 cells. The RealTime-Glo MT Cell Viability Assay is a nonlytic, homogeneous, bioluminescent method to measure cell viability in real time using a simple, plate-based method. The assay involves adding NanoLuc luciferase and a cell-permeant prosubstrate to cells in culture. Viable cells reduce the proprietary prosubstrate to generate a substrate for NanoLuc luciferase. This substrate diffuses from cells into the surrounding culture medium, where it is rapidly used by the NanoLuc Enzyme to produce a luminescent signal. The signal correlates with the number of viable cells, making the assay well suited for cytotoxicity studies.
Tox21 Assay Protocol Summary:
The mixture of Hek293 cell suspension and reagents were dispensed at 600cells/6 ul/well in 1536-well tissue culture treated black solid bottom plates using a Multidrop dispenser. After the assay plates were incubated at a 37 C/5% CO2 incubator for 5 hours, 23 nL of compounds dissolved in DMSO, positive and negative controls was transferred to the assay plate by a pintool work station. The plates were incubated at 37 C for 40 hours. The luminescence intensity were measured at 0h, 8h, 16h, 24h, 32h and 40h time points using ViewLux plate reader during compound treatment.
% is scaled to controls: 0 for no effect and ±100 for the full control effect; potency is read from the fitted curve at half-maximal effect.

SMILES | activity change, negative = cytotoxic | Potency
CC(N)=O | 15.4% [at 200 µM] (inactive) | 
Nc1cc(S(=O)(=O)O)cc2cc(S(=O)(=O)O)cc(O)c12 | -14.8% (inactive) | 
Clc1ccc2c(c1)C(N1CCNCC1)=Nc1ccccc1O2 |  | 43.6 µM (active) and 26.8 µM (active)
COc1cc(C(=S)N2CCOCC2)ccc1O | 2.28% [at 35.3 µM] (inactive) | 
CCc1cc(C(C)(C)C)c(O)c(C(C)(C)C)c1 |  | inactive
O=C1Nc2ccccc2C1(c1ccc(O)cc1)c1ccc(O)cc1 |  | 49 µM (active) and inactive
O=C(O)c1cccc(C(=O)O)c1 |  | inactive
CC1=C(C=O)C(C)(C)CC=C1 | -0.915% (inactive) | 
CC(C)(C)c1cc(C(C)(C)C)c(O)c(C(C)(C)C)c1 | -10.7% (inactive) | 
CCC(C)(Oc1ccc(C2(c3ccc(OC(C)(CC)C(=O)O)cc3)CCCCC2)cc1)C(=O)O (stereo not given) | 6.13% [at 35.3 µM] (inactive) | 
CCCOC(=O)c1cc(O)c(O)c(O)c1 |  | 38.9 µM (active)
CC(C)CCOC(=O)c1ccc(N(C)C)cc1 | 0.77% [at 35.3 µM] (inactive) | 
Nc1cc(Cl)c(-c2cc(Cl)c(N)cc2Cl)cc1Cl |  | 6.91 µM (active) and 1.74 µM (active)
C#CC(C)(CC)OC(=O)c1ccccc1C(=O)O (stereo not given) | 1.17% [at 35.3 µM] (inactive) | 
NCCCCCC(=O)O | 1.4% [at 35.3 µM] (inactive) | 
Oc1ccc(Cl)cc1Cc1cc(Cl)ccc1O |  | 19.8 µM (active) and 49 µM (active)
CCCCCCCCCCCCc1ccccc1O |  | 48.3 µM (active) and 49 µM (active)
c1ccc2c(c1)-c1cccc3c1c-2cc1ccccc13 |  | inactive
Cc1ccc(-c2cc(C(F)(F)F)nn2-c2ccc(S(N)(=O)=O)cc2)cc1 |  | 38.7 µM (active) and 30.9 µM (active)
C=C(C)C(=O)O |  | inactive

SMILES | activity change, negative = cytotoxic | Potency
CC(C)(c1ccccc1)c1ccc(Nc2ccc(C(C)(C)c3ccccc3)cc2)cc1 | -11.4% (inactive) | 
CN1C(=O)c2ccc([N+](=O)[O-])cc2C1=O | 4.31% (inactive) | 
CCC[C@H](N[C@@H](C)C(=O)N1[C@H](C(=O)O)C[C@@H]2CCCC[C@@H]21)C(=O)OCC |  | inactive
COc1ccc(COC(C)=O)cc1 |  | inactive
CC1=CC(=O)c2ccccc2C1=O |  | 15.5 µM (active)
CCCCOCCOC(=O)c1ccccc1C(=O)OCCOCCCC | -20.5% (inactive) | 
CCCCCC(=O)O[C@]1(C(C)=O)CC[C@H]2[C@@H]3CCC4=CC(=O)CC[C@]4(C)[C@H]3CC[C@@]21C |  | 24.4 µM (active)
C[N+]1([O-])CCOCC1 | 1.52% (inactive) | 
BrC1CCC(Br)C(Br)CCC(Br)C(Br)CCC1Br (stereo not given) | -12.6% (inactive) | 
CC(C)(O)CCC(C)(C)O | -4.97% (inactive) | 
CCN(CC)CCOc1ccc(/C(=C(\Cl)c2ccccc2)c2ccccc2)cc1 |  | 14.1 µM (active) and 19 µM (active)
Nc1nc2ccccc2[nH]1 |  | inactive
CC(C)C(=O)c1c(C(C)C)nn2ccccc12 | 2.6% [at 35.3 µM] (inactive) | 
CCn1cc(C(=O)O)c(=O)c2cc(F)c(N3CCNC(C)C3)c(F)c21 (stereo not given) | 18.6% [at 35.3 µM] (inactive) | 
O=C(OCc1ccccc1)c1ccc(O)cc1 | -20.4% [at 35.3 µM] (inactive) | 
CC[C@]1(O)C[C@@H]2CN(CCc3c([nH]c4ccccc34)[C@@](C(=O)OC)(c3cc4c(cc3OC)N(C)[C@H]3[C@@](O)(C(=O)OC)[C@H](OC(C)=O)[C@]5(CC)C=CCN6CC[C@]43[C@@H]65)C2)C1 |  | 16.9 nM (active) and 4.8 nM (active)
Cc1ccnc2c1NC(=O)c1cccnc1N2C1CC1 |  | inactive
CCCCCCCCCCCC[N+](C)(C)C |  | 6.15 µM (active) and 3.47 µM (active)
NC12CC3CC(CC(C3)C1)C2 | -2.46% [at 35.3 µM] (inactive) | 
CC(C)(C)c1ccc(O)c(C(C)(C)C)c1 |  | 38.7 µM (active)
